Compound activity from PubChem BioAssay.
CHO-K1 Ca ag = counter-screen for M1 agonists: effect in parental CHO-K1 cells | Fluo-8 calcium fluorescence; scaled to maximal ATP response, vehicle zero | activation, % at 3 µM | 360,000 compounds, 0.48% hits | AID 602248; in the data active = activation above about 15%;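 note: untransfected CHO-K1 host cells lacking M1 receptor as counterscreen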
M1 PAM = potentiates human M1 receptor response to acetylcholine; CHO-K1 hM1, Fluo-8 calcium fluorescence, ACh EC20; 0% = ACh EC20, 100% = maximal ACh; activation, % at 3 µM; 360,000 compounds, 0.088% hits; in the data active = activation above about 19%, passing the limit was not always enough
Target sequence (P11229 whole entry, looked up): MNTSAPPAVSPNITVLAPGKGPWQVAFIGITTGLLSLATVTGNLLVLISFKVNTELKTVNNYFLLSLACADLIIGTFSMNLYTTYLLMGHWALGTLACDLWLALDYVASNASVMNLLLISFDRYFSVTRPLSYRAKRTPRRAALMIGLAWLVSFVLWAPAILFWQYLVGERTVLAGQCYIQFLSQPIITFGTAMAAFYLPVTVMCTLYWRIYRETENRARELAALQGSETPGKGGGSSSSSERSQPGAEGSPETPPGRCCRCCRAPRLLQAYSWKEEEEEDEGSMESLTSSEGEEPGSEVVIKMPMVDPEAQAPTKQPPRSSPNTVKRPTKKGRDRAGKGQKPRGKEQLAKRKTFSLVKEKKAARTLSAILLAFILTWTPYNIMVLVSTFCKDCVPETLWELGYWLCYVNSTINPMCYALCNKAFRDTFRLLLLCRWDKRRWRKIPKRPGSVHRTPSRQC
M1 ag = activates human CHRM1 receptor. CHO-K1 hM1, Fluo-8 calcium fluorescence, agonist mode; 0% DMSO, 100% acetylcholine EC100. P11229. 360,000 compounds, 0.33% hits. activation, % at 3 µM;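 active = activation above the run's mean compound activation plus 3 SD, cut at about 16% in these data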;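 note: peak over basal fluorescence ratio within a 140 s kinetic read after compound addition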
CHO-K1 Ca antag = counter-screen for M1 antagonists: effect in parental CHO-K1 cells; ATP-induced calcium, Fluo-8 fluorescence; inhibition, % at 3 µM; 360,000 compounds, 0.6% hits; AID 602250;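 active = inhibition above a per-plate cutoff, the plate's mean sample inhibition plus 3 SD, cut at about 24% in these data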;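 note: 0% = DMSO plus EC80 ATP and 100% = DMSO alone without ATP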
CHRM1 antagonist = blocks human M1 muscarinic receptor; inhibition, % at 3 µM; 360,000 compounds, 1.3% hits; CHO-K1 hM1, Fluo-8 calcium fluorescence, ACh EC80 antagonist; P11229;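 active = percent inhibition above its own plate's cutoff, namely the mean of that plate's compound wells plus 3 SD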;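 note: peak over basal fluorescence ratio during 140 s after agonist addition; 0% = ACh EC80 plus DMSO and 100% = DMSO alone without agonist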
M1 PAM parental = nonselective activator or artifact in parental CHO-K1 calcium assay; 360,000 compounds, 0.02% hits; activation, % at 3 µM; AID 602247; ATP EC20, Fluo-8 calcium fluorescence; 0% at ATP EC20, 100% at ATP max;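 active = activation above the run cutoff, the mean activation of all test compounds plus 3 SD, cut at about 40% in these data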;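 note: peak over basal fluorescence ratio in a 140 s read after ATP addition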
* marks the source's active call; other numbers are inactive results; ! = a repeat was not active. Shown are actives, neighbours in structure and some others; about 2.4% of the full set was active somewhere.

`Cc1ccc(OCC(=O)Nc2ccc(N3CCCC3)cc2)cc1C` gave CHO-K1 Ca ag 0, M1 PAM -22, M1 ag -9, CHO-K1 Ca antag -7, CHRM1 antagonist 21 and M1 PAM parental 6.
COc1ccc2nc(C)cc(SCC(=O)O)c2c1 was read as CHO-K1 Ca ag 0, M1 PAM 8, M1 ag 0, CHO-K1 Ca antag 24*!, CHRM1 antagonist -27 and M1 PAM parental 18.
For CN(C(=O)Cn1c(Cl)nc2c1c(=O)n(C)c(=O)n2C)C1CCS(=O)(=O)C1 (configuration not stated) the results were CHO-K1 Ca ag 0, M1 PAM -10, M1 ag -2, CHO-K1 Ca antag 4, CHRM1 antagonist 23* and M1 PAM parental -21.
`COc1ccc([C@H]2CC(=O)C=C(c3ccc(CNC(=O)OC(C)(C)C)cc3)C2)cc1` gave CHO-K1 Ca ag 9, M1 PAM -23, M1 ag -4, CHO-K1 Ca antag 1, CHRM1 antagonist 34* and M1 PAM parental -18.
Screening O=C(NCCCN1CCCC1)c1ccc2c(c1)N(Cc1ccccc1)CCS2 returned CHO-K1 Ca ag 0, M1 PAM -8, M1 ag -7, CHO-K1 Ca antag -1, CHRM1 antagonist -5 and M1 PAM parental -7.
For COC(=O)C1(CCSC)NC(c2ccc(O)c(OC)c2)C2C(=O)N(c3ccc(C)cc3)C(=O)C21 (configuration not stated) the results were CHO-K1 Ca ag 3, M1 PAM 4, M1 ag 25*, CHO-K1 Ca antag -10, CHRM1 antagonist -5 and M1 PAM parental 20.
For CCN1C/C(=C/c2ccc(N3CCOCC3)cc2)C(=O)/C(=C/c2ccc(N3CCOCC3)cc2)C1 the results were CHO-K1 Ca ag 34*, M1 PAM -9, M1 ag 23*, CHO-K1 Ca antag 27*, CHRM1 antagonist 31 and M1 PAM parental 6.
COC(=O)[C@H]1C[C@H](OC(=O)Nc2cccs2)[C@@]2(O)CN(S(=O)(=O)c3ccc(C)cc3)CC2[C@H]1C(=O)OC (some centres not stated) was read as CHO-K1 Ca ag 0, M1 PAM 3, M1 ag -2, CHO-K1 Ca antag -11, CHRM1 antagonist 4 and M1 PAM parental -7.
For N#C/C(=C\c1ccc(N2CCCCC2)o1)C(N)=O the results were CHO-K1 Ca ag 7, M1 PAM 5, M1 ag -3, CHO-K1 Ca antag 7, CHRM1 antagonist -7 and M1 PAM parental 7.
`Cc1noc(C)c1S(=O)(=O)N(CC(=O)NC1CCCC1)c1ccc(C(C)C)cc1` gave CHO-K1 Ca ag 1, M1 PAM 4, M1 ag -4, CHO-K1 Ca antag -9, CHRM1 antagonist 1 and M1 PAM parental 14.
`Oc1ccc(Cl)cc1C1=NNC(c2cccs2)C1` (configuration not stated) gave CHO-K1 Ca ag 1, M1 PAM 0, M1 ag -1, CHO-K1 Ca antag 1, CHRM1 antagonist 0 and M1 PAM parental 10.
For CCC(=O)c1ccc(OCC(O)CNCCc2ccc(Cl)cc2)cc1 (configuration not stated) the results were CHO-K1 Ca ag 15*, M1 PAM 8, M1 ag -2, CHO-K1 Ca antag -5, CHRM1 antagonist -15 and M1 PAM parental 13.
Cc1ccc(NC2CC(C)NC(=S)N2)cc1 (configuration not stated) was read as CHO-K1 Ca ag 2, M1 PAM -4, M1 ag -2, CHO-K1 Ca antag -6, CHRM1 antagonist 3 and M1 PAM parental 4.
For O=C(Nc1ccc(S(=O)(=O)N2CCc3ccccc3C2)cc1)C1CCCO1 (configuration not stated) the results were CHO-K1 Ca ag 7, M1 PAM -4, M1 ag -1, CHO-K1 Ca antag -5, CHRM1 antagonist 5 and M1 PAM parental 3.
For CCOC(=O)[C@@H]1[C@H]2COc3ccc(Br)cc3[C@@H]2N2C(=O)N(c3ccc(C(F)(F)F)cc3)C(=O)[C@]12C the results were CHO-K1 Ca ag 1, M1 PAM 2, M1 ag -8, CHO-K1 Ca antag -13, CHRM1 antagonist 6 and M1 PAM parental 15.
For Cc1ccc(S(=O)(=O)Nc2ccc(NC(=O)c3c(F)c(F)c(F)c(F)c3F)cc2)cc1 the results were CHO-K1 Ca ag 15, M1 PAM -4, M1 ag 24*, CHO-K1 Ca antag -7, CHRM1 antagonist 22 and M1 PAM parental 15.
For CC[C@@H](C)[C@@H]1CN([C@@H](C)CN2CCC[C@H]2CN2C(N)=NC[C@@H]2Cc2ccccc2)C(=N)N1CCc1ccc(Cl)c(Cl)c1 the results were CHO-K1 Ca ag 2, M1 PAM -32, M1 ag -8, CHO-K1 Ca antag -9, CHRM1 antagonist 49* and M1 PAM parental 14.
Screening Cn1c(SCC(=O)N2c3ccccc3Sc3ccc(Cl)cc32)nnc1-c1ccco1 returned CHO-K1 Ca ag 3, M1 PAM -12, M1 ag -13, CHO-K1 Ca antag -9, CHRM1 antagonist -3 and M1 PAM parental -10.
COCCCNC(=O)c1ccccc1Sc1ccc(NC(C)=O)nc1 was read as CHO-K1 Ca ag 0, M1 PAM 4, M1 ag -6, CHO-K1 Ca antag 24*, CHRM1 antagonist -2 and M1 PAM parental -14.
`CC(C)N1CCN(C(=O)c2ccc(OC3CCN(CCc4ccccc4)CC3)cc2)CC1` gave CHO-K1 Ca ag 0, M1 PAM -20, M1 ag -6, CHO-K1 Ca antag 0, CHRM1 antagonist 43* and M1 PAM parental 7.
Screening CSCCNC(=O)C1(C)CCN1C(=O)C/C=C/c1ccccc1 (configuration not stated) returned CHO-K1 Ca ag 1, M1 PAM 5, M1 ag 0, CHO-K1 Ca antag 1, CHRM1 antagonist -6 and M1 PAM parental -7.
For Cn1c(CCNC(=O)c2ccccc2F)nnc1SCc1nc2ccccc2c(=O)[nH]1 the results were CHO-K1 Ca ag 0, M1 PAM 30*, M1 ag 4, CHO-K1 Ca antag -31, CHRM1 antagonist -46 and M1 PAM parental 13.
CCCCNC(=O)c1ccc2nc(CC)c(N(C)Cc3ccc(OC)cc3)n2c1 was read as CHO-K1 Ca ag 1, M1 PAM -10, M1 ag -7, CHO-K1 Ca antag -5, CHRM1 antagonist 6 and M1 PAM parental 7.
For COc1ccc(S(=O)(=O)Nc2cc3c4c(c2)CCN4C(=O)CC3)cc1OC the results were CHO-K1 Ca ag 1, M1 PAM 5, M1 ag -2, CHO-K1 Ca antag 1, CHRM1 antagonist -6 and M1 PAM parental -5.
Screening Cc1ccc(C)c(N2CCN(C(=O)CCNS(=O)(=O)c3ccc4c(c3)oc(=O)n4C)CC2)c1 returned CHO-K1 Ca ag 17*, M1 PAM -14, M1 ag 1, CHO-K1 Ca antag -2, CHRM1 antagonist 14 and M1 PAM parental -14.
`CCC(=O)c1ccc(OCC(=O)N(Cc2nnc(-c3ccccc3Cl)o2)C2CC2)cc1` gave CHO-K1 Ca ag 3, M1 PAM 5, M1 ag -6, CHO-K1 Ca antag -11, CHRM1 antagonist -10 and M1 PAM parental 15.
For CCC(C(=O)NCCC(C)C)n1ccc2cc(S(=O)(=O)N3CCCCC3)ccc21 (configuration not stated) the results were CHO-K1 Ca ag 13, M1 PAM -20, M1 ag 1, CHO-K1 Ca antag 13, CHRM1 antagonist 45* and M1 PAM parental -19.
